# Active and inactive are the calls of the source. How the source made its calls: active means hit-call score of the fitted dose curve at least 0.9, where 1 is the maximum; inactive means score below 0.9.
# Test: CCTE_Harrill_HTTr_Viability_MCF7: CCTE's 6-hour Cell Viability Assessment for the High-Throughput Transcriptomics (HTTr) Platform, in MCF-7 cells cultured in DMEM + 10% fetal bovine serum, Harrill Lab (AID 2284010)
# Text: This is a cell-based assay that evaluates cell viability using high content imaging to evaluate membrane integrity using propidium iodide dye exclusion in a 384 well format.One of seven assay components measured from the CCTE_Harrill_HTTr_Viability assay. This was part of a full screening experiment. This is a cell-based assay that evaluates cell viability in MCF-7 cells cultured in DMEM + 10% fetal bovine serum. High content imaging is used to evaluate membrane integrity using propidium iodide dye exclusion. Measurements are taken at 6 hours after chemical dosing in 384-well format.The assay component endpoint CCTE_Harrill_HTTr_Viability_MCF7 was analyzed with bidirectional fitting relation to DMSO as the negative control and baseline of activity. Using a type of viability reporter, gain-of-signal activity can be used to evaluate membrane integrity using propidium iodide dye exclusion to understand changes in cytotoxicity. To generalize the intended target to other relatable targets, this assay endpoint is annotated to cell cycle, where the subfamily is cytotoxicity.
# Chemicals were tested in MCF7 cells in an eight point dilution series with a six hour exposure duration.
Structure (SMILES),outcome,AC50
C[C@H]1C[C@@H](O)CC(C)(C)C1,inactive,
C[C@@H]1CCN(C(=O)[C@H](CCCN=C(N)N)NS(=O)(=O)c2cccc3c2NC[C@H](C)C3)[C@@H](C(=O)O)C1,inactive,
Brc1ccc(Br)c(Br)c1,inactive,
O=CCc1ccccc1,inactive,
CN(C)CCOc1ccc(/C(=C(/CCCl)c2ccccc2)c2ccccc2)cc1,,68.7 µM (active)
COC(=O)c1ccc(C)cc1C1=NC(C)(C(C)C)C(=O)N1 (stereo not given) (tested in a mixture with another compound),inactive,
CC1(C)C2=CCCC(C)(C)[C@]23CC[C@H]1C3,inactive,
CC1=CC[C@@]23C[C@@H]1C(C)(C)[C@@H]2CC[C@H]3C,inactive,
CC1(C)O[C@@H]2[C@@H](CO[C@@]3(COS(N)(=O)=O)OC(C)(C)O[C@@H]23)O1,inactive,
CS(C)=O,inactive,
C=CC(C)(O)CCC=C(C)C (stereo not given),inactive,
CCOC(=O)[C@@H](C)Oc1ccc(Oc2nc3ccc(Cl)cc3o2)cc1,inactive,
CC(=O)O[C@@H]1CC2CCC1(C)C2(C)C (stereo not given in full),inactive,
C=CCOC(=O)CCCCCC,inactive,
CCCCC1(COC(=O)CCC(=O)O)C(=O)N(c2ccccc2)N(c2ccccc2)C1=O,inactive,
CCCN(CCC)S(=O)(=O)c1ccc(C(=O)O)cc1,inactive,
O=c1c(O)c(-c2ccc(O)cc2)oc2cc(O)cc(O)c12,inactive,
COc1ccc(CCN2CCC(Nc3nc4ccccc4n3Cc3ccc(F)cc3)CC2)cc1,,76.2 µM (active)
C=CC(=O)OCCCC,inactive,
CCCC1O[C@@H]2C[C@H]3[C@@H]4CCC5=CC(=O)C=C[C@]5(C)[C@H]4[C@@H](O)C[C@]3(C)[C@]2(C(=O)CO)O1 (stereo not given in full),inactive,

Structure (SMILES),outcome,AC50
CCOC(=O)c1ccc(N)cc1,inactive,
OCCc1ccccc1,inactive,
c1ccc(CCc2ccccc2)cc1,inactive,
O=C(O)CCCCCCCCC(=O)O,inactive,
CS(=O)(=O)OCCCCOS(C)(=O)=O,inactive,
CC(CN=Cc1ccccc1O)N=Cc1ccccc1O (stereo not given),inactive,
COC(=O)Nc1ccc(Cl)c(Cl)c1,inactive,
CC(C=O)Cc1ccc(C(C)(C)C)cc1 (stereo not given),inactive,
C1=CC2C3C=CC(C3)C2C1 (stereo not given),inactive,
CCC(C)=O,inactive,
Nc1ccn([C@H]2CS[C@@H](CO)O2)c(=O)n1,inactive,
Clc1ccc(C(c2ccccc2Cl)C(Cl)Cl)cc1 (stereo not given),inactive,
c1ccc2[nH]cnc2c1,inactive,
CN1C(=O)c2ccccc2C1=O,inactive,
C[C@H]1O[C@@H](O[C@H]2[C@@H](O)C[C@H](O[C@H]3[C@@H](O)C[C@H](O[C@H]4CC[C@@]5(C)[C@H](CC[C@@H]6[C@@H]5C[C@@H](O)[C@]5(C)[C@@H](C7=CC(=O)OC7)CC[C@]65O)C4)O[C@@H]3C)O[C@@H]2C)C[C@H](O)[C@@H]1O,inactive,
[O-]n1ccccc1=S.[O-]n1ccccc1=S.[Zn+2],inactive,
CC(O)C1CCCCC1 (stereo not given),inactive,
CCCSc1ccc2nc(NC(=O)OC)[nH]c2c1,inactive,
COCCc1ccc(OCC(O)CNC(C)C)cc1 (stereo not given),inactive,
CCc1cc(Cc2cc(CC)cc(C(C)(C)C)c2O)c(O)c(C(C)(C)C)c1,inactive,

# Reference: PubChem BioAssay (EPA / NIEHS)
